# Inconclusive results are not listed. Active and inactive are the calls of the source. Calls follow the shape of the full dose curve.
# Target: cAMP-dependent protein kinase catalytic subunit alpha (Homo sapiens) (UniProt P17612)
# Assay: Protein Kinase A (PKA-HiBiT) enzymatic inhibition screen - Functional assay
# Conditions: luminescence; series mostly up to 57.5 µM; activity change, negative = inhibition: at the top concentration
# How it was run: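 Kinase-Glo Plus luminescence reported remaining ATP after a 3 h room-temperature kemptide phosphorylation. The reaction used 10 nM PKA-N-HiBiT and 87.5 uM ATP, after 30 min compound preincubation; DMSO neutral, H-89 positive.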
SMILES,"activity change, negative = inhibition",Potency
CN1CCN(C2CCC(n3cc(-c4ccc(Oc5ccccc5)cc4)c4c(N)ncnc43)CC2)CC1 (stereo unspecified),8.56% (inactive),
CNc1ncc2cc(-c3cc(NC(=O)NCCC(C)(C)C)c(F)cc3C)c(C)nc2n1,9.18% (inactive),
Cc1sc2c(c1C)C(c1ccc(Cl)cc1)=N[C@@H](CC(=O)Nc1ccc(OCCOCCOCCOCCNc3cccc4c3C(=O)N(C3CCC(=O)NC3=O)C4=O)cc1)c1nnc(C)n1-2 (stereo partly specified),8.8% (inactive),
COc1ccc(S(=O)(=O)N(C(C)=O)c2ccccc2/C=C/c2cc[n+]([O-])cc2)cc1,8.95% (inactive),
O=c1cc(N2CCOCC2)nc2c3ccccc3ccn12,7.64% (inactive),
CCn1c(=O)c(-c2ccc(Cl)cc2Cl)cc2cnc(Nc3ccc(N4CCNCC4)c(F)c3)nc21,3.24% (inactive),
CCCCCCCCCCCCc1ccc(S(=O)(=O)Nc2nncs2)cc1,8.92% (inactive),
Cc1cc(NC(=O)c2ccc(C)c(Nc3nccc(-c4cccnc4)n3)c2)cc(-n2cnc(C)c2)c1,8.62% (inactive),
O=c1c(O)c(-c2ccc(O)c(O)c2)oc2cc(O)cc(O)c12,9.03% (inactive),
O=C(Nc1ccc(OC(F)(F)F)cc1)c1sccc1NCc1ccnc2ccccc12,8.4% (inactive),
FC(F)(F)c1ccc(/C=C/c2nc(COc3ccc(CCCCn4ccnn4)cc3)co2)cc1,7.55% (inactive),
Cn1sc(=O)n(Cc2ccccc2)c1=O,8.82% (inactive),
Cc1ccc(NC(=O)N2CCN(c3nc(N)nc4sc(-c5cccnc5)nc34)CC2)cc1,9.15% (inactive),
COc1cc(N2CCC(O)CC2)ccc1Nc1nc(Nc2ccccc2S(=O)(=O)C(C)C)c2[nH]cnc2n1,8.78% (inactive),
COc1ccc(CNC(=O)Nc2ncc([N+](=O)[O-])s2)cc1,9.14% (inactive),
COc1cc2ncnc(-n3nc(-c4ccccn4)nc3N)c2cc1OC,8.51% [at 28.8 µM] (inactive),
CN(c1ncccc1CNc1nc(Nc2ccc3c(c2)CC(=O)N3)ncc1C(F)(F)F)S(C)(=O)=O,,24.3 µM (active)
CC1(C)OCCn2c1nc1c(N3CCOCC3)nc(-c3cnc(N)nc3)nc12,8.94% (inactive),

SMILES,"activity change, negative = inhibition",Potency
O=C(NC1CCNCC1)c1[nH]ncc1NC(=O)c1c(Cl)cccc1Cl,9.1% (inactive),
O=C(NCCO)c1cccc(-c2cc(Nc3ccc(OC(F)(F)F)cc3)ncn2)c1,9.23% (inactive),
NC1CCC(Nc2nc(Nc3ccc(C(=O)N4CCCCC4)cc3)c3ncn(-c4cccc(F)c4)c3n2)CC1 (stereo unspecified),-11.9% (inactive),
CSc1cccc(Nc2ncc3cc(-c4c(Cl)cccc4Cl)c(=O)n(C)c3n2)c1,6.46% (inactive),
C=CC(=O)N1CCC[C@@H](n2nc(-c3cccc(C(=O)Nc4ccc(C(C)C)c(C)c4)c3)c3c(N)ncnc32)C1,9.01% (inactive),
COc1cc(N2CCOCC2)ccc1Nc1ncc(Cl)c(Nc2ccccc2NS(C)(=O)=O)n1,-15.9% (inactive),
N#Cc1ccc2ncnc(NCCc3ccccc3)c2c1,8.93% (inactive),
COC(=O)Nc1ccc(-c2nc(N3CCOCC3)c3cnn(C4CCN(C(=O)OC)CC4)c3n2)cc1,8.89% (inactive),
O=C(c1cccc(Cl)c1F)N1CCN(Cc2cccc(Nc3nccs3)n2)CC1,8.99% (inactive),
Cc1nc(NC(=O)N2CCC[C@H]2C(N)=O)sc1-c1ccnc(C(C)(C)C(F)(F)F)c1,7.59% (inactive),
CC(C)(C)n1nc(-c2cccc3ccccc23)c2c(N)ncnc21,8.74% (inactive),
C=CC(=O)Nc1cccc(Oc2nc(Nc3ccc(N4CCN(C)CC4)cc3OC)ncc2Cl)c1,8.93% (inactive),
CNC(=O)c1ccccc1Nc1nc(Nc2ccc(N3CCOCC3)cc2OC)ncc1Cl,8.92% (inactive),
Cc1ccccc1-n1c([C@H](C)Nc2nc(N)nc3nc[nH]c23)nc2cccc(C)c2c1=O,9.05% (inactive),
CC[C@@](C)(Nc1ccnc(-c2c[nH]c3ncccc23)n1)C(=O)NCC(F)(F)F,-2.08% (inactive),
O=C(O)C1(Cc2cccc(Nc3nccs3)n2)CCC(Oc2cccc(Cl)c2F)CC1 (stereo unspecified),8.13% (inactive),
CC(C)n1nc(-c2cc3cc(O)ccc3[nH]2)c2c(N)ncnc21,1.41% (inactive),
Cc1ccc(C(=O)Nc2ccc(Oc3cc4cnn(C)c4cc3-c3cn[nH]c3)c(F)c2)c(=O)n1-c1ccc(F)cc1,9.16% (inactive),

# Source: PubChem BioAssay AID1963321 (National Center for Advancing Translational Sciences (NCATS), 2024)
